# “And” between values parts separate entries of the source, which are not always exact repeats. Equal entries are not always repeated. The source made the active and inactive calls.
# System: not listed separately
# Assay: Plasmodium falciparum growth inhibition, primary screen, strain 3D7, DAPI fluorescence, 100 nL (AID 1184);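 also: parasites grown inside human red blood cells in medium with human serum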
# Settings: P. falciparum 3D7 growth, 3 d, higher = more signal
row,SMILES,z-score
1,CCCNC(=O)OC[C@H]1O[C@H](CCON=C(C)CCC(=O)OC[C@H]2O[C@H](C#Cc3ccccc3)C=C[C@@H]2Oc2ccc(C)cc2)C=C[C@@H]1Oc1ccc(OC)cc1,-2.1
2,CCOC(=O)c1ccc(NC(=O)O[C@H]2[C@H](OC(=O)Nc3ccccc3)[C@H](OC(=O)Nc3ccccc3)[C@@H](OC)O[C@@H]2CO)cc1,-2.51 and -2.22
3,CC(C)C(=O)N[C@@H]1CCCN1C(=O)C=Cc1ccccc1,1.99
4,CCOC(=O)[C@H](CC(C)C)NC(=O)CCC1CC(OC(=O)NCc2cccc3ccccc23)CC2(CCCC(COC(=O)NCc3ccccc3)O2)O1 (some centres undefined),-1.8
5,C=C[C@H](C)[C@H](O)c1ccc(O)c2ccccc12,0.138 and 0.719
6,C=CCN(C(=O)C1N(CCCCCCO)C(=O)C2C(C(=O)O)C3C=CC21O3)C(C)(C)C (centres undefined),-0.0557 and 0.444
7,COC(=O)[C@H](C)NC(=O)CCC1CC(OC(=O)NCCc2ccc(F)cc2)CC2(CCCC(COC(=O)NCCCN3CCCC3=O)O2)O1 (some centres undefined),-1.9
8,C#CCCCON=C1C[C@@H](O)[C@@H](O)[C@@H]2[C@@H]3C(=O)N(C4CCCCC4)C(=O)[C@@H]3CC[C@H]12,1.43
9,CO[C@@H]1COC(=O)CC=C[C@H](C)[C@@H](NS(=O)(=O)c2ccc(C)cc2)COC(=O)CC=C[C@@H]1C,0.707 and -0.283

# Target: Homeobox protein Hox-A13 (Mus musculus) (UniProt Q62424)
# Assay: inhibitors of HoxA13-DNA binding, primary screen, biochemical, fluorescence polarization, labeled oligonucleotide (AID 1185)
# Settings: 15 min, higher = more signal, called active from +8 up or from −8 down
# Homeobox protein Hox-A13 (Mus musculus), sequence (Q62424 whole entry, looked up): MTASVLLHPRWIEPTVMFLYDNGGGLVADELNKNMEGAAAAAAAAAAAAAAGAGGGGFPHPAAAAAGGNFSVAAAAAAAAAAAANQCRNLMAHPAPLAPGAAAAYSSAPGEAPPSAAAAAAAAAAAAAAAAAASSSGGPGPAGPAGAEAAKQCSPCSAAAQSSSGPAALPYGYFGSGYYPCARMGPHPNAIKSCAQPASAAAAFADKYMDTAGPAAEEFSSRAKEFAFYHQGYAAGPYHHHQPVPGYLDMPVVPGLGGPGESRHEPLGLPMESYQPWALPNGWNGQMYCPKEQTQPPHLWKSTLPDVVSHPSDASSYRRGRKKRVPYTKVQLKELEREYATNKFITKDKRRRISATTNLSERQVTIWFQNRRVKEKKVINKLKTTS
row,SMILES,z-score
1,CO[C@H]1COC(=O)[C@H](C)NC(=O)CC=C[C@@H](C)[C@H](OC)COC(=O)CC=C[C@@H]1C,-0.298 (inactive)
2,C=CCN(C(=O)C1N(CCOCCO)C(=O)C2C(C(=O)O)C3C=CC21O3)C(C)(C)C (centres undefined),-1.32 (inactive) and -0.575 (inactive)
3,O=C(NN=C1C[C@@H](O)[C@@H](O)[C@@H]2[C@@H]3C(=O)N(Cc4ccc5c(c4)OCO5)C(=O)[C@@H]3CC[C@H]12)OCc1ccccc1,0.0311 (inactive)
4,CC(C)=CCCC(C)=CCON=C1C[C@@H](O)[C@@H](O)[C@@H]2[C@@H]3C(=O)N([C@@H](C)c4ccccc4)C(=O)[C@@H]3CC[C@H]12,-0.414 (inactive)
5,C=CC[C@H](O)c1ccc(OCCO)cc1,-0.488 (inactive) and -0.803 (inactive)
6,O=c1n(-c2ccccc2)c(=O)n2n1CC[C@@H]1C(=NOC[C@@H](O)COCc3ccco3)[C@H]3O[C@H]3[C@@H](O)[C@@H]12,-0.683 (inactive) and -1.44 (inactive)
7,COC(=O)C1=C(C)N(Cc2ccccc2)C2=C3C(=O)N(C)C(=O)[C@@H]3[C@@](O)(C(=O)OC)C(=O)N2[C@@H]1c1ccccc1,-1.2 (inactive) and -0.234 (inactive)
8,CC(C)N1CC=CC23O[C@@H]4C=CCCOC(=O)C4[C@H]2C(=O)N(C(C)CO)[C@@H]3C1=O (some centres undefined),-3.49 (inactive) and -4.21 (inactive)
9,C=CCN(Cc1ccccc1)C(=O)C1N(CCCCCCO)C(=O)C2C(C(=O)O)C3C=CC21O3 (centres undefined),-0.888 (inactive) and 0.0908 (inactive)
10,CC(C)=NOCc1ccc(-c2cn([C@@H]3COC[C@H]3O)nn2)cc1,-0.221 (inactive)
11,C[C@@H](ON=C1[C@H]2CCn3c(=O)n(-c4ccccc4)c(=O)n3[C@H]2[C@H](O)[C@@H]2O[C@H]12)c1cn([C@H](CO)Cc2ccccc2)nn1,-2.41 (inactive)
12,C=C[C@H](C)[C@@H](O)c1ccc(OCCO)cc1,-1.51 (inactive) and -0.976 (inactive)
13,CC(C)CON=C1C[C@@H](O)[C@@H](O)[C@@H]2[C@@H]3C(=O)N(c4cccc(Oc5ccccc5)c4)C(=O)[C@@H]3CC[C@H]12,0.875 (inactive)
14,CC(CO)N1C(=O)[C@@H]2C3C(=O)OCCC=C[C@H]3OC23C=CCN(Cn2nnc4ccccc42)C(=O)[C@@H]13 (some centres undefined),-3.43 (inactive) and -5.52 (inactive)
15,C=C(C)C(=O)OC[C@@H]1CN2[C@@H](CC[C@@H](C)[C@@H]2c2ccc(Br)cc2)C(=O)O1,-3.29 (inactive)
16,C[C@@H]1CC[C@@H](C(=O)O)N[C@H]1c1ccc(-c2ccco2)cc1,-1.59 (inactive)
17,COC(=O)C1=C(C)N(Cc2ccccc2)[C@]23O[C@](C(=O)OC)(C(=O)N2[C@@H]1c1ccccc1)[C@@H](c1ccccc1)[C@@H]3C(=O)c1ccccc1,-0.11 (inactive) and -0.0833 (inactive)
18,COC(=O)CC=C[C@@H](C)[C@@H](CO)NS(=O)(=O)c1ccc(C)cc1,0.0308 (inactive) and -1.12 (inactive)
19,CO[C@@H]1COC(=O)CC=C[C@H](C)COC(=O)[C@H](C)NC(=O)CC=C[C@H]1C,-0.16 (inactive)
20,C[C@@H](c1ccccc1)N1C(=O)[C@H]2[C@H]3[C@H](O)[C@H](O)CC(=O)[C@@H]3CC[C@H]2C1=O,0.063 (inactive)

row,SMILES,z-score
1,C=CCN(C(=O)C1N(C(C)(C)CO)C(=O)C2C(C(=O)O)C3C=CC21O3)C(C)(C)C (centres undefined),-1.11 (inactive) and 0.241 (inactive)
2,CCOC(=O)C[C@H]1[C@H](OC(=O)c2ccccc2-c2ccccc2)[C@@H](NC(=O)Cc2ccc(OC)cc2)c2cc(OCCCO)ccc2N1C(=O)c1ccc2ccccc2n1,-1.67 (inactive) and -0.554 (inactive)
3,C=CCN(CCCCC)C(=O)C1N(c2ccc(CCO)cc2)C(=O)C2C(C(=O)O)C3C=CC21O3 (centres undefined),-2.29 (inactive) and -2.06 (inactive)
4,COc1ccc(O[C@H]2C=C[C@@H](c3ccccc3)O[C@@H]2COC(=O)CCC(C)=NO[C@H](C)c2cn([C@H](CO)Cc3ccccc3)nn2)cc1,-5.26 (inactive) and -4.59 (inactive)
5,C=CCN(CCCC)C(=O)C1N(c2ccc(CCO)cc2)C(=O)C2C(C(=O)O)C3C=CC21O3 (centres undefined),-1.03 (inactive) and -0.448 (inactive)
6,Cc1ccc(S(=O)(=O)OC[C@@H]2CN3[C@@H](CC[C@@H](C)[C@@H]3c3ccc(Br)cc3)C(=O)O2)cc1,0.16 (inactive) and 0.956 (inactive)
7,Cc1ccc(S(=O)(=O)N[C@H]2COC(=O)[C@@H](Cc3ccccc3)NC(=O)[C@@H](C)COC(=O)CC=C[C@@H]2C)cc1,0.469 (inactive) and -3.02 (inactive)
8,O=C1[C@H]2[C@H]3[C@H](O)[C@H](O)CC(=NOCc4ccccc4)[C@H]3CC[C@H]2C(=O)N1Cc1ccccc1,-1.09 (inactive)
9,CON(C)C(=O)c1nnc2c3ccccc3n(S(=O)(=O)c3ccc(C)cc3)c2n1,-5.36 (inactive) and -5.11 (inactive)
10,CCOC(=O)NN=C1C[C@@H](O)[C@@H](O)[C@@H]2[C@@H]3C(=O)N(Cc4ccc5c(c4)OCO5)C(=O)[C@@H]3CC[C@@H]12,-0.24 (inactive)
11,C=CCN(Cc1ccccc1)C(=O)C(c1cccs1)N(C(=O)/C=C\C(=O)O)c1c(Cl)cccc1CO (centres undefined),1.14 (inactive) and 0.425 (inactive)
12,CCCNC(=O)OC[C@H]1O[C@H](CCON=C(C)CCC(=O)OC[C@H]2O[C@H](C#Cc3ccccc3)C=C[C@@H]2Oc2ccc(C)cc2)C=C[C@@H]1Oc1ccc(OC)cc1,-0.983 (inactive)
13,CCOC(=O)c1ccc(NC(=O)O[C@H]2[C@H](OC(=O)Nc3ccccc3)[C@H](OC(=O)Nc3ccccc3)[C@@H](OC)O[C@@H]2CO)cc1,-1.14 (inactive) and -4.8 (inactive)
14,CC(C)C(=O)N[C@@H]1CCCN1C(=O)C=Cc1ccccc1,-1.68 (inactive)
15,CCOC(=O)[C@H](CC(C)C)NC(=O)CCC1CC(OC(=O)NCc2cccc3ccccc23)CC2(CCCC(COC(=O)NCc3ccccc3)O2)O1 (some centres undefined),-2.88 (inactive)
16,C=C[C@H](C)[C@H](O)c1ccc(O)c2ccccc12,-3.07 (inactive) and -2.91 (inactive)
17,C=CCN(C(=O)C1N(CCCCCCO)C(=O)C2C(C(=O)O)C3C=CC21O3)C(C)(C)C (centres undefined),-0.569 (inactive) and -2.68 (inactive)
18,COC(=O)[C@H](C)NC(=O)CCC1CC(OC(=O)NCCc2ccc(F)cc2)CC2(CCCC(COC(=O)NCCCN3CCCC3=O)O2)O1 (some centres undefined),-4.1 (inactive)
19,C#CCCCON=C1C[C@@H](O)[C@@H](O)[C@@H]2[C@@H]3C(=O)N(C4CCCCC4)C(=O)[C@@H]3CC[C@H]12,0.504 (inactive)
20,CO[C@@H]1COC(=O)CC=C[C@H](C)[C@@H](NS(=O)(=O)c2ccc(C)cc2)COC(=O)CC=C[C@@H]1C,-1.05 (inactive) and -2.69 (inactive)
